Among all 400,000 compounds or so, about 1,900 (0.47%) were called active. Where a call stands in place of a potency, no number is given. Not shown: some 14% with an inconclusive outcome. This is one part of a sample in which actives are shown more often than they occur. Calls come from the whole dose curve; as a rule, active = well fitted cell-killing curve with a large enough effect; inconclusive = small, poorly fitted or top-dose-only effect, or effect the other way; inactive = no such curve, though single readings can be large or run the other way.
Experiment: Viability Counterscreen for Primary qHTS for Inhibitors of ATXN expression; note: nearly all actives have a fitted effect of over 40% in size
Settings: S2 cells (HEK-293 line with an ATXN2-luciferase reporter) viability, CellTiter-Fluor protease fluorescence, 24 h; series mostly up to 56.7 µM
Potency is the fitted concentration of half-maximal effect.

| Compound | Potency |
| --- | --- |
| C[C@H]1C[C@H]2[C@@H]3CCC4=CC(=O)C=C[C@]4(C)[C@@H]3C(=O)C[C@]2(C)[C@@]1(O)C(=O)CO | inactive |
| O=C(NCCc1ccccc1)c1cccc(NC(=O)c2ccccc2)c1 | inactive |
| Oc1ccc(N=Nc2nccs2)c(O)c1 | 10 µM (active) |
| Cc1oc2ccc(O)c(CN3CCCCC3)c2c1C(=O)Nc1cccc(C(F)(F)F)c1 | 28.2 µM (active) |
| S=C(NCCCc1ccccc1)Nc1ccc(Br)cc1 | inactive |
| CCOC(=O)[C@H](CCc1ccccc1)N[C@@H](C)C(=O)N1CC2(C[C@H]1C(=O)O)SCCS2 | inactive |
| CCCc1ccc(C(O)c2ncc(-c3cccc(OC)c3)[nH]2)cc1 (stereo not drawn) | inactive |
| O=C(OCc1cn([C@@H]2C[C@H](c3ccc(Cl)cc3)N(Cc3cccs3)C[C@H]2O)nn1)c1ccccc1 | inactive |
| Cc1cccc(N2CCN(c3ccc(NC(=O)/C=C\C(=O)O)cc3)CC2)c1 | inactive |
| O=c1[nH]nc(SCCS(=O)(=O)c2ccc(F)cc2)n1-c1ccccc1C(F)(F)F | 11.2 µM (active) |
| COCCN1CCN(C(=O)c2sc3ncnc(NCC4CCCO4)c3c2C)CC1 (stereo not drawn) | inactive |
| COc1ccccc1C1CN(CCNC(=O)C2=CCCC2)Cc2ccccc2O1 (stereo not drawn) | inactive |
| CC(=O)Nc1ccc(-c2cn3cccnc3n2)cc1 | inactive |
| O[C@H]1CN(Cc2cccs2)[C@@H](c2ccc(Cl)cc2)C[C@@H]1n1cc(C2CC2)nn1 | inactive |
| COc1ccccc1-c1nnc2n1N=C(c1ccc(OC(F)F)c(OCC3CC3)c1)CS2 | inactive |
| Cc1ccc(-c2ccc(C(=O)N3CCc4nnc(CNC(=O)c5ccccc5)n4CC3)cc2)cc1 | inactive |
| CCCS(=O)(=O)c1ncc(Cl)c(C(=O)Nc2scc(-c3ccccc3)c2C(=O)OCC)n1 | 15.8 µM (active) |
| Cc1ccc(C)c(C(O)c2ncc(-c3cccc4ccccc34)[nH]2)c1 (stereo not drawn) | inactive |
| Nc1cccc(OCCCCCOc2cccc(N)c2)c1 | inactive |
| O[C@H]1C[C@H](c2ccc(Cl)cc2)N(Cc2cccs2)C[C@@H]1n1cc(C2CC2)nn1 | 22.4 µM (active) |
| CN(C)CCNC(=O)c1cccc(-c2cnc3c(NC=O)cc(-c4cccc(C(F)(F)F)c4)cn23)c1 | inactive |
| CCN1CCN(Cc2c(O)ccc3oc(C)c(C(=O)Nc4ccc(C)cc4C)c23)CC1 | inactive |
| O=C(Nc1cccc2cccnc12)c1ccc2sc([C@H]3C[C@H](O)[C@@H](CO)O3)nc2c1 | inactive |
| CCCCN1CC(COCc2ccccc2)OCCS1(=O)=O (stereo not drawn) | inactive |
| Cn1c(=O)[nH]c(=O)c2c1nc(N1CCN(CCO)CC1)n2CCSc1nc2ccccc2s1 | inactive |
| O=C(COC(=O)CCc1c[nH]c(=O)[nH]1)Nc1ccccc1Cl | inactive |
| COc1ccc(C2CC(c3cccc(OC)c3)=NN2c2ccc(S(N)(=O)=O)cc2)cc1 (stereo not drawn) | inactive |
| CCCCN1CC(c2nc3ccccc3n2CCCCOc2ccc(C)cc2C)CC1=O (stereo not drawn) | 25.1 µM (active) |

Source: PubChem BioAssay AID651635 (National Center for Advancing Translational Sciences (NCATS), 2012)
